Consider seven compounds from PubChem BioAssay AID602288 (National Center for Advancing Translational Sciences (NCATS), 2012).

Inconclusive results are not listed. Calls of active or inactive are those of the source. Calls come from the whole dose curve; as a rule, active = well fitted cell-killing curve with a large enough effect (not every such curve was filed as active); inconclusive = small, poorly fitted or top-dose-only effect, or another doubt; inactive = no such curve, though single readings can be large or run the other way.

This experiment in a line: qHTS Assay for Agonists of the Relaxin Receptor RXFP1: Cytotoxicity SAR. The note with it: HEK293-RXFP1 viability, ATPLite luminescence, 72 h; series mostly up to 78.1 µM; activity change, negative = cytotoxicity: at the top concentration. The source says:
The relaxin hormone is involved in the variety of biological functions in normal tissues and diseases. The role of relaxin is well-established in female reproduction and parturition, mammary gland and endometrial development, maintenance of myometrial quiescence during pregnancy. Relaxin signaling through its G protein-coupled receptor (GPCR) RXFP1 results in ECM remodeling through regulation of collagen deposition, cell invasiveness, proliferation and overall tissue homeostasis. […] Recombinant human relaxin (rhRlx) is currently being tested in clinical trials as a protective agent in congestive heart failure, in treating severe preeclampsia, and as an anti-fibrotic agent in systemic sclerosis. In the primary screen, upon relaxin binding RXFP1 activation leads to the activation of adenylate cyclase (AC) via Gs. cAMP will activate PKA, which phosphorylates many signaling proteins. Thus, detection of cAMP increase is an easy and reliable indication of relaxin receptor activation. To screen for agonists of the relaxin receptor, a HEK293T cell line stably transfected with RXFP1 was used. RXFP1 activation was assayed by changes in cAMP levels as detected with a time-resolved fluorescence energy transfer (TR-FRET) cAMP detection kit. We conducted this followup assay to measure the effect of the lead candidates on cell health by measuring ATP levels (ATPLite). NIH Chemical Genomics Center [NCGC] NIH Molecular Libraries Probe Production Centers Network [MLPCN] MLPCN Grant: R03 MH085705-01A1 Assay Submitter (PI): Alexander Agoulnik
In this assay, the luciferase enzyme catalyzes the conversion of the added substrate D-luciferin to oxyluciferin and light with ATP. Thus, the emitted light is proportional to the ATP concentration. To evaluate the cytotoxic properties of the compounds, HEK293-RXFP1 cells were incubated with compounds for 72 h in growth media (DMEM 10% FBS, 1x Pen/Strep, 0.5 mg/mL G418) in 384-well format. After compound incubation, the levels of ATP in each well were measured with the addition of the ATPLite assay reagent.
On the technique in general: In qHTS, concentration-response curves come from the screen itself.
Regarding `O=C(Nc1cccc(S(=O)(=O)C(F)(F)F)c1)c1ccccc1NC(=O)C1CCCCC1`, the Potency is 14.9 µM (active). Still for that read-out and setting: the same measure for `CCOc1ccccc1C(=O)Nc1ccncc1C(=O)Nc1cccc(S(=O)(=O)C(F)(F)F)c1`: 2.36 µM (active). `CCCOc1ccccc1C(=O)Nc1ccccc1C(=O)Nc1cccc(S(=O)(=O)C(F)(F)F)c1`: the Potency is 9.4 µM (active).

Take `O=C(Nc1cccc(-c2ccccc2C(F)(F)F)c1)c1ccccc1NC(=O)C1CCCCC1`: the “activity change, negative = cytotoxicity” value was -39.7% (inactive).

In the case of `CCC(CC)C(=O)Nc1ccccc1C(=O)Nc1cccc(C(F)(F)F)c1`, the Potency is 9.4 µM (active). With `O=C(Nc1cccc(C(F)(F)F)c1)c1ccccc1NC(=O)C1CC1`, the “activity change, negative = cytotoxicity” value was -17.1% (inactive).

For `CCOc1ccccc1S(=O)(=O)Nc1ccccc1C(=O)Nc1cccc(S(=O)(=O)C(F)(F)F)c1`, the Potency was 5.93 µM (active).
